Experiment [1] can be described thus: P-glycoprotein substrates identified in KB-3-1 adenocarcinoma cell line, qHTS therapeutic library screen (AID 1346986). Further: nearly all actives have a fitted effect of over 60% in size. Put shortly: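 Resistance attributable to P-gp was assessed by comparing AC50 in KB-8-5-11 with parental KB-3-1 and by tariquidar reversal. Cells were exposed 72 h and viability read by CellTiter-Glo.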
Background: Quantitative high-throughput screening tests each substance at several concentrations.

Experiment [2] in a line: qHTS assay to identify small molecule inhibitors of chordoma cells - UCH-2 (AID 1259356). Further: potency means the concentration at half of the fitted maximal effect.
Experiment [3] is described as follows: P-glycoprotein substrates identified in KB-8-5-11 adenocarcinoma cell line, qHTS therapeutic library screen (AID 1346987). Further: nearly all actives have a fitted effect of over 65% in size. Further: potency means the concentration at half of the fitted maximal effect. Put shortly: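 KB-8-5-11, a colchicine-selected P-gp-overexpressing KB-3-1 subline, was grown without colchicine for the assay. Cells were seeded at 500 cells/well, dosed in concentration-response and incubated 72 h at 37 degree C, 5% CO2. Viability was read by CellTiter-Glo luminescence.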

The nature of experiment [4]: qHTS for Inhibitors of the Functional Ribonucleoprotein Complex (vRNP) of Lassa (LASV) Arenavirus: LASV Primary Screen - GLuc reporter signal (AID 1347082; calls by dose curve; tested in HEK293 reporter line; further: series mostly up to about 57 µM; nearly all actives have a fitted effect of over 60% in size).
The nature of experiment [5]: qHTS for Inhibitors of the Functional Ribonucleoprotein Complex (vRNP) of Lassa (LASV) Arenavirus: Viability assay - alamar blue signal for LASV Primary Screen (AID 1347083; calls by dose curve; tested in HEK293 reporter line; further: series mostly up to about 57 µM; nearly all actives have a fitted effect of over 80% in size).
Experiment [6] in a line: qHTS for Inhibitors of the Functional Ribonucleoprotein Complex (vRNP) of Lymphocytic Choriomeningitis Arenaviruses (LCMV): Viability assay - alamar blue signal for LCMV Primary Screen (AID 1347085; calls by dose curve; tested in HEK293 reporter line; further: series mostly up to about 57 µM; nearly all actives have a fitted effect of over 80% in size).
Experiment [7] deals with Nucleoprotein (Lymphocytic choriomeningitis virus (strain Armstrong)) (UniProt P09992). The experiment is described as follows: qHTS for Inhibitors of the Functional Ribonucleoprotein Complex (vRNP) of Lymphocytic Choriomeningitis Arenaviruses (LCMV): LCMV Primary Screen - GLuc reporter signal (AID 1347086; calls by dose curve; further: series mostly up to about 57 µM; nearly all actives have a fitted effect of over 70% in size).
Experiment [8] is described as follows: qHTS of pediatric cancer cell lines to identify multiple opportunities for drug repurposing: Primary screen for DAOY cells (AID 1347090). Further: potency means the concentration at half of the fitted maximal effect; nearly all actives have a fitted effect of over 55% in size. Put shortly:
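Eight- or eleven-point concentration series, 48 h treatment at 37 degrees C in growth media; readout CellTiter-Glo luminescence. Potency and efficacy were taken from the concentration-response curves.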

A short description of experiment [9]: qHTS of pediatric cancer cell lines to identify multiple opportunities for drug repurposing: Primary screen for A673 cells (AID 1347092). Further: potency means the concentration at half of the fitted maximal effect; nearly all actives have a fitted effect of over 45% in size. Put shortly:
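Luminescence from CellTiter-Glo, taken after 15 min at room temperature, served as the proxy for metabolically active cells following 48 h treatment. Both potency and efficacy were taken from curves fitted to the titration data.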

Experiment [10] can be described thus: qHTS of pediatric cancer cell lines to identify multiple opportunities for drug repurposing: Primary screen for SK-N-MC cells (AID 1347093). Further: potency means the concentration at half of the fitted maximal effect. The essentials:
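Metabolically active cells were quantified by ATP-dependent luminescence (CellTiter-Glo, 15 min at room temperature) following 48 h treatment. Cells had been plated at 500-1,000 per well and settled for 5 h beforehand.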

Experiment [11] can be described thus: Natriuretic polypeptide receptor (hNpr1) antagonism - Pilot counterscreen GloSensor control cell line (AID 1347045; calls by dose curve; further: series mostly up to about 38 µM). Put shortly:
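HEK293 cGMP GloSensor cells preloaded 2 h with 2% GloSensor reagent, then compound 30 min before baseline luminescence read. Stimulated with 50 uM sodium nitroprusside, 20 min at room temperature, then read again; counterscreen for Npr1 antagonism.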

Experiment [12] deals with Atrial natriuretic peptide receptor 1 (Homo sapiens) (UniProt P16066). The experiment is described as follows: Natriuretic polypeptide receptor (hNpr1) antagonism - Pilot screen (AID 1347049; calls by dose curve;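 further: agonist-evoked cGMP luminescence read 20 min after hNppA addition; series mostly up to about 58 µM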). The essentials: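 HEK293 cells co-expressing hNpr1 and the GloSensor pGS-40F cGMP luciferase sensor were preloaded with 2% GloSensor reagent for 2 h. Compounds were added for 30 min at room temperature, then cells were stimulated with 0.1 nM hNppA for 20 min before luminescence readout.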

The target in experiment [13] is Atrial natriuretic peptide receptor 2 (Homo sapiens) (UniProt P20594). Briefly: Natriuretic polypeptide receptor (hNpr2) antagonism - Pilot subtype selectivity assay (AID 1347050; calls by dose curve). Put shortly:
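cGMP-sensor HEK293/hNpr2 cells; 2% GloSensor reagent 2 h RT; compounds 30 min; baseline luminescence read; 1 nM hNppC agonist 20 min RT; final luminescence read by CCD camera. Antagonism = reduced post-agonist signal.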

The target in experiment [14] is Parathyroid hormone/parathyroid hormone-related peptide receptor (Homo sapiens) (UniProt Q03431). Briefly: qHTS for PTHR1 Agonists: Optimization Screen against the NCGC LOPAC library (AID 1347079).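 Further: GloSensor cAMP luminescence in HEK-293 GP2 cells expressing human PTHR1 with IBMX.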 Put shortly:
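Agonist readout: GloSensor cAMP luminescence, read after 15 min at room temperature. HEK-293-derived GP2 line carries PTHR1; compounds tested as a titration for 1 hr at 37C in presence of IBMX. M-PTH (1-15) served as control.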

Unmarked numbers belong to inactive results. Results filed as inconclusive are left out. The source made the active and inactive calls. Unless noted, the call rests on the fitted dose curve; in most records, active means well fitted curve in the direction sought with a large enough effect; inconclusive means small, poorly fitted or top-dose-only effect, or another doubt; inactive means no such curve, though single readings can be large; an effect the other way counts as inactive or inconclusive.

Chain of Nucleoprotein (Lymphocytic choriomeningitis virus (strain Armstrong)) (P09992 whole entry, looked up): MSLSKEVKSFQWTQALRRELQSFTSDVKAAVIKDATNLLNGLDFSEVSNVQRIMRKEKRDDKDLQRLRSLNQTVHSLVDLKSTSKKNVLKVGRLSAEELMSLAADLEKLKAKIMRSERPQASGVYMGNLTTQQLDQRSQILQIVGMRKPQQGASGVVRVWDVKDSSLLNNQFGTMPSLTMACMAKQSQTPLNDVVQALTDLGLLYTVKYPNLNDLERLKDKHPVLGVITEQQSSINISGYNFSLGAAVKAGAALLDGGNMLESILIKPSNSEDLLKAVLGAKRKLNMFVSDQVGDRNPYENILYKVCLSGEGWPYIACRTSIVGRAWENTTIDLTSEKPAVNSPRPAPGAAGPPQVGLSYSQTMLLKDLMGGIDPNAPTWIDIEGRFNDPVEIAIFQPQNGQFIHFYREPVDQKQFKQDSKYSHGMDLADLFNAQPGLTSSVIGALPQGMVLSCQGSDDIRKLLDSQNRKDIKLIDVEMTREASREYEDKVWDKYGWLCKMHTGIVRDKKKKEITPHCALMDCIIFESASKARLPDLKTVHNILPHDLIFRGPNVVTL
Chain of Parathyroid hormone/parathyroid hormone-related peptide receptor (Homo sapiens) (Q03431 whole entry, looked up): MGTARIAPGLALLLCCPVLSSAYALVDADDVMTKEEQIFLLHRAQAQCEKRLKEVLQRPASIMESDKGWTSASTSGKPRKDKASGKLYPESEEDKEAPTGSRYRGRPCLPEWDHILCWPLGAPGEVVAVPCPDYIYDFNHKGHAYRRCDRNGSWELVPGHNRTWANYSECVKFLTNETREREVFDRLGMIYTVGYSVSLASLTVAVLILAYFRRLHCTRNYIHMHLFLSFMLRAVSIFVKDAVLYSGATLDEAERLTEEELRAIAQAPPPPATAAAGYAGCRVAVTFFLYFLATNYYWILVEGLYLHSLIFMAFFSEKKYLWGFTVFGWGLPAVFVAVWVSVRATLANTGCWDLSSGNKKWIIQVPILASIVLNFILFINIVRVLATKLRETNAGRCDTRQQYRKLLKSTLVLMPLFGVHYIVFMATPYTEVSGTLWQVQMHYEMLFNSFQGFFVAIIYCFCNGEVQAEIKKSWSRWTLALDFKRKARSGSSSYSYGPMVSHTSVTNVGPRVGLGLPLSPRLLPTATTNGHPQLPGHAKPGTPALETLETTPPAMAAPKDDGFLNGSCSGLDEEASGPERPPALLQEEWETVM
Chain of Atrial natriuretic peptide receptor 1 (Homo sapiens) (P16066 whole entry, looked up): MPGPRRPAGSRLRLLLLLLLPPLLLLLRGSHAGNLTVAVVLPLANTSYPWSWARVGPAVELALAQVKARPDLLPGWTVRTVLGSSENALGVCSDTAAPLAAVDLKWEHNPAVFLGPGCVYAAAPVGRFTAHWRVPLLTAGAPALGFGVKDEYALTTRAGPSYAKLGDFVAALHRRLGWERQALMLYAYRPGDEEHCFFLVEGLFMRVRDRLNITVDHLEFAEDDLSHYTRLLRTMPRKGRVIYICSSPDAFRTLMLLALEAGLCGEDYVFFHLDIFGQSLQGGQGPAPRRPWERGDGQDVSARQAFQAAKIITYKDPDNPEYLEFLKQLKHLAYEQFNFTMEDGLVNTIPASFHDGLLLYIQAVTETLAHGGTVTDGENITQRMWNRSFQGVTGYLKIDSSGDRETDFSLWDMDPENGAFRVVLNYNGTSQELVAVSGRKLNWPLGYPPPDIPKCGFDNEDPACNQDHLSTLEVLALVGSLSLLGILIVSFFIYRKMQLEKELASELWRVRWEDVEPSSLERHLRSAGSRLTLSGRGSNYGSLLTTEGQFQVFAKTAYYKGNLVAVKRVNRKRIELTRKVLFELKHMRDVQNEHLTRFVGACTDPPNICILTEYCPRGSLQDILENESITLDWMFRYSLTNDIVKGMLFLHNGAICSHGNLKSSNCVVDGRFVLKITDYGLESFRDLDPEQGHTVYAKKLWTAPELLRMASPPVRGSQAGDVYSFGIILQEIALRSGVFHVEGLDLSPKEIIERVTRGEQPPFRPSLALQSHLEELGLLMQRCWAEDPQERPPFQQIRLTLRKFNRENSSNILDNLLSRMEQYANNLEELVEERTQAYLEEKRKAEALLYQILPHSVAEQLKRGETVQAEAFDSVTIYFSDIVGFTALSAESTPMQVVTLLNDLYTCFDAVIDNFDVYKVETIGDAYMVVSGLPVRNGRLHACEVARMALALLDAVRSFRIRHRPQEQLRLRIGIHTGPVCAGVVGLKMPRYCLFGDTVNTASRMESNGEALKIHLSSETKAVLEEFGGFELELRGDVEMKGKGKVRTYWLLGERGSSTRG
Chain of Atrial natriuretic peptide receptor 2 (Homo sapiens) (P20594 whole entry, looked up): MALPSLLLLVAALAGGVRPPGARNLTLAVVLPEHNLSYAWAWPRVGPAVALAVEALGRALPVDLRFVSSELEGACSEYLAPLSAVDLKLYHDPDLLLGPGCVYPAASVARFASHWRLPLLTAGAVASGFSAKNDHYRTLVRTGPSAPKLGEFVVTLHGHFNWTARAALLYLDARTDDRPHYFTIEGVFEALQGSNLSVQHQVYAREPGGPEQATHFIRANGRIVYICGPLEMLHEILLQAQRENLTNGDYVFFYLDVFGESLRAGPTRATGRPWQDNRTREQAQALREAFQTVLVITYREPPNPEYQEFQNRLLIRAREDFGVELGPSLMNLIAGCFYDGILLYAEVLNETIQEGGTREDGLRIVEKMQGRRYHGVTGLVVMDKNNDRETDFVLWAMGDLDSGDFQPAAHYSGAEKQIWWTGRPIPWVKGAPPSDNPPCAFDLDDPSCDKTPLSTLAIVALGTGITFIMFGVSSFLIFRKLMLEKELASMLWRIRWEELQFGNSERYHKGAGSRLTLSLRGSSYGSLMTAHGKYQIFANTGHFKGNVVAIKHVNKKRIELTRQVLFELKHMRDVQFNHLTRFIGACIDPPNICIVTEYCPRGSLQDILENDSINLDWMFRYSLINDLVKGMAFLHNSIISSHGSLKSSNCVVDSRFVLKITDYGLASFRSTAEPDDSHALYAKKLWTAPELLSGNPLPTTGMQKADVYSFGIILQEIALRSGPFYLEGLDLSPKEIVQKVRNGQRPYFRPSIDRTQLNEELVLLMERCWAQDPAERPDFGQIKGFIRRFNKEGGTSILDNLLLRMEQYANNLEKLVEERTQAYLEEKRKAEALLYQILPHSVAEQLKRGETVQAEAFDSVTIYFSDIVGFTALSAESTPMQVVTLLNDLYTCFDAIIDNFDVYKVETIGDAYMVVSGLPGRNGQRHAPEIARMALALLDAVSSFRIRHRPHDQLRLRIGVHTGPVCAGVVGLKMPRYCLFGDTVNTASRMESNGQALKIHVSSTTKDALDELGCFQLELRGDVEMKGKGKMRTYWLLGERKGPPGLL

Take `O=C1C[C@@H]2OCC=C3CN4CC[C@]56c7ccccc7N1[C@H]5[C@H]2[C@H]3C[C@H]46`: in experiment [1], the Potency result is “inactive”.
As to `Cc1ccccc1-n1c(CF)nc2ccc(N)cc2c1=O`, the Potency result in experiment [2] and in experiment [3] was “inactive” each time.
For the compound `COC(=O)[C@@H]1[C@H]2CC[C@@H](C[C@H]1OC(=O)c1ccccc1)N2C`, the Potency entry in [2] and in experiment [3] was “inactive” in each case.
Turning to `O=C1OC2(c3cc(Br)c(O)cc3Oc3c2cc(Br)c(O)[c]3[Hg])c2ccccc21` (configuration not stated), the Potency entry in [2] and in experiment [3] was “inactive” in each case.
For `CCNC1(c2cccs2)CCCCC1=O` (configuration not stated), the Potency result in experiment [2] and in experiment [3] was “inactive” throughout.
With `CN1c2ccccc2C(NCCCCCCC(=O)O)c2ccc(Cl)cc2S1(=O)=O` (configuration not stated), the Potency entry in experiment [2] and in experiment [3] was “inactive” throughout.
Turning to `O=CC=O`, the Potency result in experiment [2] and in experiment [3] was “inactive” throughout.
As to `CNc1ccc(C(=O)CC(O)CCC(C)C2OC(=O)CC(O)CC(=O)CC(O)CC(O)CC(O)CC(O)CC3(O)CC(O)C(C(=O)OC)C(CC(O[C@@H]4O[C@H](C)[C@@H](O)[C@H](N)[C@@H]4O)/C=C/C=C/C=C/C=C/C=C/C=C/C=C/C2C)O3)cc1` (some centres not stated), the Potency result in experiment [2] and in experiment [3] was “inactive” each time.
`CCCC(C)C1(CC)C(=O)NC(=O)NC1=O` (configuration not stated): the Potency result in experiment [2] and in experiment [3] was “inactive” each time.
Consider `O=C1C[C@@H]2OCC=C3CN4CC[C@]56c7ccccc7N1[C@H]5[C@H]2[C@H]3C[C@H]46` (tested in a mixture with another compound), for which the Potency entry in experiment [2] and in experiment [3] was “inactive” throughout.
Turning to `C[C@]12CCC(=O)C[C@@H]1CC[C@@H]1[C@@H]2CC[C@]2(C)[C@@H](O)CC[C@@H]12`, the Potency result in [2] was “inactive”. In addition, the Potency in experiment [3] was 8.2 µM (active).
As for `C#CC(C)(O)CC` (configuration not stated), the Potency entry in [2] and in experiment [3] was “inactive” in each case.
In the case of `NCC(O)c1cccc(O)c1` (configuration not stated), the Potency entry in [2] and in experiment [3] was “inactive” each time.
For `CC(Cc1ccccc1)NC=O` (configuration not stated), the Potency entry in [2] and in [3] was “inactive” throughout.
For the compound `c1ccc(C2(N3CCCC3)CCCCC2)cc1`, the Potency entry in experiment [2] and in [3] was “inactive” each time.
Take `Cc1ccccc1-n1c(C)nc2ccccc2c1=O`: the Potency entry in experiment [2] and in experiment [3] was “inactive” each time.
Turning to `C=CCN1CC[C@]23c4c5ccc(O)c4O[C@H]2[C@@H](O)C=C[C@H]3[C@H]1C5`, the Potency result in experiment [2] and in experiment [3] was “inactive” throughout.
As for `Cc1cccc(C(C)c2cnc[nH]2)c1C` (configuration not stated), the Potency result in experiment [2] and in experiment [3] was “inactive” throughout.
In the case of `O=[N+]([O-])c1ccccc1`, the Potency result in experiment [2] and in [3] was “inactive” each time.
For `CNC(C)C(O)c1ccc(O)cc1` (configuration not stated), the Potency entry in [2] and in [3] was “inactive” each time.
On to `C[C@]12CC[C@H](O)C[C@H]1CC[C@@H]1[C@@H]2CC[C@]2(C)[C@@H](c3ccc(=O)oc3)C[C@H]3O[C@]132`, for which the values for the Potency in experiment [2] and in [3] were 6.51 µM (active) and 1.84 µM (active), respectively.
In the same order, the values of `Clc1ccc(C2(Cn3cncn3)OCCO2)c(Cl)c1` are “inactive” and “inactive”.
For `CC(C)(C)c1cc(O)ccc1O` the same measures were “inactive” and “inactive”.
For `CCOc1ccc2c3c1O[C@H]1[C@@H](O)C=C[C@H]4[C@@H](C2)N(C)CC[C@@]341` the same measures were “inactive” and “inactive”.
In the case of `[H+].[H+].[Hg+2].[O-]B([O-])[O-].[c-]1ccccc1`, the Potency in experiment [2] was 13 µM (active); in experiment [3] it was 1.3 µM (active).
Turning to `FC(F)OC(F)(F)C(F)Cl` (configuration not stated), the Potency entry in experiment [2] and in experiment [3] was “inactive” each time.
As for `C[C@]12CCC(=O)C=C1C=C[C@@H]1[C@@H]2CC[C@@]2(C)[C@H]1CC[C@@]2(O)CCC(=O)O`, the Potency result in experiment [2] and in experiment [3] was “inactive” in each case.
On to `COc1ccc2c3c1O[C@H]1C(=O)CC[C@H]4[C@@H](C2)N(C)CC[C@]314`, for which the Potency result in [2] and in [3] was “inactive” throughout.
Take `[O]=[Cd]`: the Potency entry in experiment [2] and in experiment [3] was “inactive” in each case.
On to `CC(N)Cc1ccc(O)cc1` (configuration not stated), for which the Potency entry in experiment [2] and in experiment [3] was “inactive” each time.
Turning to `CN(C)[C@H](Cc1ccccc1)c1ccccc1`, the Potency result in experiment [2] and in experiment [3] was “inactive” in each case.
For the compound `c1csc(C2(N3CCCCC3)CCCCC2)c1`, the Potency entry in experiment [2] and in experiment [3] was “inactive” each time.
For `C[C@@H]([C@H](O)c1ccccc1)N(C)C`, the Potency result in experiment [2] and in [3] was “inactive” throughout.
On to `CCOC(=O)/C=C(C)/C=C/C[C@@H](C)CCCC(C)C`, for which the Potency entry in experiment [2] and in experiment [3] was “inactive” throughout.
With `CCN(CC)C(=O)/C(Cl)=C(\C)OP(=O)(OC)OC`, the Potency entry in [2] and in experiment [3] was “inactive” throughout.
Take `CCC(=O)O[C@]1(c2ccccc2)CCN(C)C[C@H]1C`: the Potency entry in experiment [2] and in [3] was “inactive” in each case.
`CN(C)CCCCCCN(C)C` (tested in a mixture with another compound): the Potency entry in experiment [2] and in [3] was “inactive” each time.
Turning to `CCC(N)Cc1c[nH]c2ccccc12` (configuration not stated), the Potency result in experiment [2] and in experiment [3] was “inactive” throughout.
As for `CC(=O)O[C@H]1C[C@H](O[C@H]2[C@@H](O)C[C@H](O[C@H]3[C@@H](O)C[C@H](OC4CC[C@@]5(C)[C@H](CC[C@@H]6[C@@H]5CC[C@]5(C)[C@@H](C7=CC(=O)OC7)CC[C@]65O)C4)O[C@@H]3C)O[C@@H]2C)O[C@H](C)[C@H]1O[C@@H]1O[C@H](CO)[C@@H](O)[C@H](O)[C@H]1O` (some centres not stated), the Potency in [2] and in [3] was 0.259 µM (active) throughout.
With `C[CH2][Hg][S]c1ccccc1C(=O)O`, the Potency was 3.66 µM (active) in [2]; 2.31 µM (active) in experiment [3]; 2.66 µM (active) in experiment [8]; 0.841 µM (active) in experiment [9]; 0.668 µM (active) in experiment [10]. The Potency result in [4], in [5], in [6] and in [7] was “inactive” each time.
As to `CCCCCOc1cc2c(cc1-c1cc(/C=C/C(=O)O)ccc1O)C(C)(C)CCC2(C)C`, the Potency entry in experiment [1] was “inactive”.
As for `CC(C)[C@@]1(NC(=O)[C@@H]2C[C@@H]3c4cccc5[nH]cc(c45)C[C@H]3N(C)C2)O[C@@]2(O)[C@@H]3CCCN3C(=O)[C@H](Cc3ccccc3)N2C1=O`, the Potency result in experiment [2], in [3], in [11], in experiment [12], in experiment [13] and in experiment [14] was “inactive” each time. Moreover, the Potency entry in experiment [4], in experiment [5], in [6] and in [7] was “inactive” throughout.

The values are drawn from PubChem BioAssay (NCATS).
